# Values joined by “and” are separate entries in the source; they are usually repeats but may differ in a detail not shown here. Identical values can stand only once. Records with an inconclusive call do not appear. More than one record can exist for a structure, and the calls need not agree. Active and inactive are the calls of the source. The calls were made as follows: active = hit-call score of the fitted dose curve at least 0.9, where 1 is the maximum; inconclusive = response in the unintended direction; inactive = score below 0.9.
# Molecular target: Nuclear receptor subfamily 4 group A member 2 (Homo sapiens) (UniProt P43354)
# Experiment: ATG_NURR1_TRANS: Attagene TRANS-FACTORIAL HepG2 Assay for human Nuclear Receptor Related Protein 1 (NURR1) (AID 2282985)
# Conditions: HepG2 Attagene TRANS reporter, mRNA readout
# Description: ATG_TRANS is a cell-based, multiplexed-readout assay that uses HepG2, a human liver cell line, with measurements taken at 24 hours after chemical dosing in a 24-well plate.ATG_NURR1_TRANS is one of 30 assay component(s) measured or calculated from the ATG_TRANS assay. It is designed to make measurements of mRNA induction, a form of inducible reporter, as detected with fluorescence intensity signals by Reverse transcription polymerase chain reaction (RT-PCR) and Capillary electrophoresis technology.Data from the assay component ATG_NURR1_TRANS was analyzed into 1 assay endpoint. This assay endpoint, ATG_NURR1_TRANS, was analyzed in the positive analysis fitting direction relative to DMSO as the negative control and baseline of activity. Using a type of inducible reporter, measures of mRNA for gain-of-signal activity can be used to understand the reporter gene at the transcription factor-level as they relate to the gene NR4A2. Furthermore, this assay endpoint can be referred to as a primary readout, because this assay has produced multiple assay endpoints where this one serves a reporter gene function. To generalize the intended target to other relatable targets, this assay endpoint is annotated to the nuclear receptor intended target family, where the subfamily is orphan.
# Human liver HepG2 cells are transiently transfected with multiple reporter transcription units (MRTUs) in 6-well plates using FuGene 6 reagent (Roche; 3 ml FuGene/1 mg DNA). The MRTU constructs are regulated by a cis-regulating element (promoter). […] A major difference between the CIS and TRANS system is that in CIS activities of endogenous TFs are measured, whereas the TRANS assay evaluates changes in activities of exogenous, chimeric NR-Gal4 proteins. […] At the end of 24 hour incubation, total RNA was isolated using TriZol reagent (Invitrogen). The isolated RNA is then reverse-transcribed using oligo(dT) primer and Mo-MLV reverse transcriptase (Invitrogen) with DNAse I (Ambion) treatment for 30 min. The one-tenth of the produced cDNA was amplified by PCR using Taq DNA polymerase (Invitrogen) and two reporter sequence-specific primers. The PCR products were fluorescently labeled by primer extension with 6-arboxyfluorescein (6-FAM) 5'-labeled reporter sequence-specific primer (2 min at 95 C, 20 s at 68 C and 10 min at 72 C) and these products were digested with 5U of HpaI (New England Biolabs) for 2h at 37 C. The fragments were purified using Qiaquick PCR columns (Qiagen), analyzed on an ABI 3130xL genetic analyzer (Applied Biosystems) with peak positions identified by using a set of X-rhodamine (ROX)-labeled MapMarker1000 molecular weight standards (BioVentures). The raw capillary electrophoresis data was processed using Attagraph software (Attagene).
# Chain of Nuclear receptor subfamily 4 group A member 2 (Homo sapiens) (P43354 whole entry, looked up): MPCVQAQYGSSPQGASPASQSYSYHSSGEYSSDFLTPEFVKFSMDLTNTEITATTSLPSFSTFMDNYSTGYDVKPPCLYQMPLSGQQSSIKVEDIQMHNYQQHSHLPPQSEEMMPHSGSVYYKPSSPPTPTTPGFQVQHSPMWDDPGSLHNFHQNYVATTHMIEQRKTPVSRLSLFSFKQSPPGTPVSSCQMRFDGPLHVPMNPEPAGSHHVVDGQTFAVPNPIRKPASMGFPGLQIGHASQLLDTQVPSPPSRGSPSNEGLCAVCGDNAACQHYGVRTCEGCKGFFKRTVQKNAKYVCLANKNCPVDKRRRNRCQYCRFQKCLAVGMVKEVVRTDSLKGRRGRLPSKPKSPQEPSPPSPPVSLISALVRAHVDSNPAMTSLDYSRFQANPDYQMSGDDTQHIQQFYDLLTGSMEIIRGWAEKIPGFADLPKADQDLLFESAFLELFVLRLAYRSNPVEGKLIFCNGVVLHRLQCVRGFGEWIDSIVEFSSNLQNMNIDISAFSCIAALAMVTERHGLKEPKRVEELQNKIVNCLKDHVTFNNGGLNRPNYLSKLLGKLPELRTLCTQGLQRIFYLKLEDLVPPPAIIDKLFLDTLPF
Structure (SMILES),outcome,AC50
CCC(C)(CC)c1cc(NC(=O)c2c(OC)cccc2OC)on1,inactive,–
CC(C)C(=O)OCC(C)(C)C(OC(=O)C(C)C)C(C)C (stereo not given),inactive,–
C=CC(=O)NCNC(=O)C=C,inactive,–
Oc1c(Cl)c(Cl)c(Cl)c(Cl)c1Cl,inactive,–
c1ccc(-c2ccccc2)cc1,inactive,–
C[C@]12CCC(=O)C=C1CC[C@@H]1[C@@H]2CC[C@]2(C)C(=O)CC[C@@H]12,inactive,–
Clc1ccc(Cl)cc1,inactive,–
Oc1ccc(C(c2ccc(O)cc2)(C(F)(F)F)C(F)(F)F)cc1,inactive,11.1 µM (active)
CCCCCCOC(=O)c1ccccc1C(=O)OCCCCCC,inactive,–
NS(=O)(=O)C(F)(F)C(F)(F)C(F)(F)C(F)(F)C(F)(F)C(F)(F)C(F)(F)C(F)(F)F,inactive,–
CCOP(=S)(OCC)SCSC(C)(C)C,inactive,–
CCCCCCCCCC[N+](C)(C)CCCCCCCCCC,inactive,–
Clc1ccc(C(c2ccccc2Cl)C(Cl)(Cl)Cl)cc1 (stereo not given),inactive,–
Cc1cc2c3c(c1)C(c1ccccc1)=N[C@@H](NC(=O)c1ccncc1)C(=O)N3CC2,inactive,–
CCC(=O)O[C@H]1CC[C@H]2[C@@H]3CCC4=CC(=O)CC[C@]4(C)[C@H]3CC[C@]12C,inactive,–
Oc1ccc(Cl)cc1Cl,inactive,–
CCC(C)(c1ccc(O)cc1)c1ccc(O)cc1,inactive,–
OCC(O)CO,inactive,–
CC#Cc1cc(C)nc(Nc2ccccc2)n1,inactive,–

Structure (SMILES),outcome,AC50
COS(=O)(=O)OC,inactive,–
ClC(Cl)=C(c1ccc(Cl)cc1)c1ccc(Cl)cc1,inactive,–
O=S(=O)(O)C(F)(F)C(F)(F)C(F)(F)C(F)(F)F,inactive,–
O=C(NC(=O)c1cc(F)c(F)cc1Cl)Nc1cc(F)ccc1N1CCC(C(=O)O)CC1,inactive,–
O=S(=O)(O)C(F)(F)C(F)(F)C(F)(F)C(F)(F)C(F)(F)C(F)(F)F,inactive,–
CC(C)(c1ccccc1)c1ccc(O)cc1,inactive,–
O=C(O)C(F)(F)C(F)(F)C(F)(F)C(F)(F)C(F)(F)F,inactive,–
c1cc2ccc3cccc4ccc(c1)c2c34,inactive,–
CCOCCOC(C)=O,inactive,–
C=CC(N)=O,inactive,–
CN(C)CCO,inactive,–
Sc1ccccc1,inactive,–
C[C@]12CCC(=O)C=C1CC[C@@H]1[C@@H]2CC[C@@]2(C)[C@H]1CC[C@]2(C)O,inactive,–
O=C(O)C(F)(F)C(F)(F)C(F)(F)C(F)(F)C(F)(F)C(F)(F)C(F)(F)C(F)(F)F,–,38.9 µM (active) and 39.4 µM (active)
CO/C=C(/C(=O)OC)c1ccccc1COc1cccc(C(F)(F)F)n1,–,29.3 µM (active)
Cc1cc(-c2ccc(N)c(C)c2)ccc1N,inactive,–
Cc1ccccc1CO[C@@H]1C[C@@]2(C(C)C)CC[C@]1(C)O2,inactive,–
O=C(O)C(F)(F)C(F)(F)C(F)(F)C(F)(F)C(F)(F)C(F)(F)C(F)(F)C(F)(F)C(F)(F)F,inactive,12.9 µM (active)
CCCCCCCCCc1ccc(O)cc1,inactive,–

# From PubChem BioAssay (EPA / NIEHS)
